Data on 31 compounds can be found in PubChem BioAssay (NCATS).

Results filed as inconclusive are left out. Activity calls are given as the source filed them. Calls come from the whole dose curve; as a rule, active = well fitted activation curve with a large enough effect; inconclusive = small, poorly fitted or top-dose-only effect; inactive = flat fitted curve, though single readings scatter. Bridge positions count the residues as written; N and C are the ends. Square brackets hold non-standard residues; d marks the D form. Side chains are listed from the residue outwards. Peptide text beside a SMILES is read from it. * marks the point of attachment. Phg(4-OMe) = COc1ccc([C@H](N)C(=O)O)cc1; d(aIle) = CC[C@H](C)[C@@H](N)C(=O)O; d(aThr) = C[C@@H](O)[C@@H](N)C(=O)O; NMeF = CN[C@@H](Cc1ccccc1)C(=O)O; Isobutyryl = CC(C)C(=O)*

The assay can be described thus: qHTS for Hypoxia signaling pathway (HIF-1) agonists against the NCATS CANVASS Library (AID 1347375). Note: 0% is about no effect. The conditions noted are these: HRE-bla ME-180 cells, HIF-1 beta-lactamase reporter, 17 h; series mostly up to 38.3 µM. An outline of the steps: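 Cells plated and rested 5 h, compounds pinned in DMSO across 11 concentrations, incubated 17 h at 37C, loaded with CCF4-AM for 2 h, fluorescence read at 460 and 530 nm, then CellTiter-Glo luminescence measured for viability and normalization.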
On the technique in general: qHTS replaces the single test concentration by a dilution series.
Take `CC(C)=CCC[C@]12c3cc4c(cc3CC[C@@]1(C)[C@H](C)CC[C@@H]2O)[nH]c1ccccc14`: the outcome was inactive.
For `C/C=C/C1C=CC2CC(C)CC(C)C2C1C(=O)CC(=O)NC(CO)C/C=C/CCCCC` (stereo unspecified), the compound was classed as inactive.
Still for that read-out and setting: next, `C=C1CC[C@@H](Br)C(C)(C)[C@]12CC=C(C)C(=O)C2`: “inactive”.
On the same count and under the same terms, next, `C=CC(CCCCC)C1C(=O)NC(=O)C1C(=O)C1C(/C=C/C)C=CC2CC(C(=O)O)CC(C)C21` (stereo unspecified): “inactive”; `C=C[C@@]1(C)CC[C@@H]([C@H](C)C(=O)/C=C/C(C)(C)O)O1`: “inactive”; `O=C1CC2OCC=C3CN4C5CC3C2[C@@H]2N1c1ccccc1[C@]52C[C@@H]4C1=C[C@H]2C3CC4N(CC[C@@]45c4ccccc4N(C1=O)[C@@H]25)C/C3=C/CO` (stereo partly specified): “inactive”.
`C=C1CC[C@@H](O[C@H]2C[C@@](O)([C@H](C)NC(=O)c3[nH]c(C)c(Cl)c3Cl)[C@H](O)[C@@H](C)O2)[C@@H]2C=C[C@H](C)C(/C(O)=C3/C(=O)[C@H](C(C)C)N([C@@H]4O[C@H](C)[C@H](OC(N)=O)[C@H](OC(C)=O)[C@@H]4OC)C3=O)[C@@H]12` (stereo partly specified): the outcome was inactive.
As to `CC[C@H](C)[C@H]1NC(=O)[C@@H](NC(=O)C(C)C)[C@@H](C)OC(=O)[C@H](COC(=O)CNC(C)=O)NC(=O)[C@@H]([C@@H](C)O)NC(=O)[C@H](Cc2ccccc2)N(C)C(=O)[C@H](c2ccc(OC)cc2)NC1=O` (Isobutyryl-T[d(aIle)][Phg(4-OMe)][NMeF][d(aThr)]S([Gly-Ac]); ester 1-C), the call was inactive.
On to `COc1c(O)cc2c(c1O)C(=O)c1c(coc1C)C2=O`, for which the compound was classed as inactive.
Same read-out and setting: next, `C[C@]12CC[C@]3(C1)[C@H](CC2=O)C[C@@H](OC(=O)c1ccccc1)[C@H]1[C@](C)(C(=O)O)CCC[C@@]13C`: “inactive”.
On the same count and under the same terms, then `Cc1occ2c1C(=O)c1c(cc(O)c(O)c1O)C2=O`, with “inactive”.
With `COc1ccc2[nH]c3c(c2c1)CCN1C[C@H]2C[C@@H](OC(=O)c4cc(OC)c(OC)c(OC)c4)[C@H](OC)[C@@H](OC)[C@H]2C[C@H]31`, the result was inactive.
For `C=C[C@](Cl)(CBr)CCC=C(C)C`, the result was inactive.
Same read-out and setting: then `CC(=O)O[C@H]1c2ccccc2-c2c3c(cc4c2[C@@H]1N(C(C)=O)CC4)OCO3`, with “inactive”; and `C=CC(CCCCC)C1C(=O)NC(=O)C1C(=O)C1C2C(C)CC(C(=O)O)CC2CC1(O)C(=O)/C=C/C` (stereo unspecified), with “inactive”; and `O[C@H]1c2ccccc2-c2c3c(cc4c2[C@@H]1NCC4)OCO3`, with “inactive”.
Same read-out and setting: then `C[C@]12CCC[C@](C)(C(=O)O)[C@@H]1CC[C@@]1(C)c3cocc3CC[C@H]21`, with “inactive”.
As for `COc1cc(C2OCC3C(c4ccc(O)c(OC)c4)OCC23)ccc1O` (stereo unspecified), the activation is -1.39% [at 7.64 µM] (inactive).
In the case of `C[n+]1cc2cc(C(N)=O)[nH]c3c(=N)c(Cl)c(N)c1c23`, the compound was called inactive.
Regarding `COc1cc2c(c(O)c1O)C(=O)c1c(coc1C)C2=O`, the compound was classed as inactive.
Consider `CCC(=O)N[C@@H](C[C@H](C)C(Cl)(Cl)Cl)C(=O)N1C(=O)C=C(OC)[C@@H]1CC(C)C`, for which the outcome was inactive.
The same measure, in the same setting: next, `O=c1cc(-c2ccc(O)c(O)c2)oc2cc(O[C@@H]3O[C@H](CO)[C@@H](O)[C@H](O)[C@H]3O)cc(O)c12`: “inactive”; `C/C1=C/[C@@H](C)[C@H](O)[C@@H](O)/C=C/CC/C=C/C(=O)O[C@@H]1[C@H](C)C(=O)CCCC1CC(=O)NC(=O)C1`: “inactive”.
Turning to `CN1CC[C@]2(c3cccc4c3N[C@H]3N(C)CC[C@@]43[C@]34CCN(C)[C@H]3Nc3ccccc34)c3ccccc3N[C@H]12`, the compound was called inactive.
The same measure, in the same setting: then `CC[C@H]1[C@H](C)[C@H](c2cc(OC)c(OC)cc2OC)[C@@H](C)[C@H](c2cc(OC)c(OC)cc2OC)[C@@]12C=C(OC)C(=O)C=C2OC`, with “inactive”; and `CC(=O)Oc1cc2c(c(OC(C)=O)c1C1CCc3cc(Cl)c(Cl)n31)C(=O)n1c-2cc(Cl)c1Cl` (stereo unspecified), with “inactive”; and `COc1cc2c(cc1OC)[C@@H](c1ccc3c(c1)OCO3)C(C)C(C)C2=O` (stereo partly specified), with “inactive”.
Same read-out and setting: then `C/C=C(/C)c1c(Cl)c(O)c(C)c2c1Oc1c(Cl)c(O)c(Cl)c(C)c1C(=O)O2`, with “inactive”; and `CC(C)C[C@@H]1c2c(O)c(C=O)c(O)c(C=O)c2O[C@]2(C)C=C[C@@H](C(C)C)C[C@H]12`, with “inactive”.
Still for that read-out and setting: then `C/C=C(/C)c1cc(O)c(C)c2c1Oc1cc(O)cc(C)c1C(=O)O2`, with “inactive”; and `CC(C)[C@]12CC[C@@]3(C)[C@H](C)CC[C@H](O)[C@@]3(CC1)c1cc3c(cc12)[nH]c1ccccc13`, with “inactive”.
